Reference: the supplement of paper PMC10849652
About 7,900 targets were measured; listed, in parts, are those with a hit and a random draw of the rest. About 0.6% of all pairs of compound and target were hits.

How the values were obtained:
Assay in all cases: log2 fold change, soluble protein after heating vs DMSO (PISA); higher = thermal stabilisation; K562 cells, 10 uM, 30 min; active = over 0.2 and 3.5 SD of the protein, either way, in both replicates (recomputed)
[1] = compound: CC1=C(C=C(C=C1)NC(=O)C2=CC(=CC=C2)C(C)(C)C#N)NC3=CC4=C(C=C3)N=CN(C4=O)C
In short: (§1)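 K562 cells (2×10^6 cells/mL) were treated with 10 μM compound for 30 min, and aliquots were heated for 3 min over 48°C-58°C. Pooled aliquots were extracted in PBS with 0.5% NP-40 at 4°C, and the supernatant after 21,000xg for 90 min was measured by TMTpro 16plex LC-MS/MS with channel sums equalised. Reported thermal stability, relative to control samples and from duplicates, is a log2 fold change.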

[2] = compound: CC1=C(C=C(C=C1)NC(=O)C2=CC(=CC=C2)N(C)C)NC(=O)C3=CC=C(C=C3)O
In short: as §1

[3] = compound: CC1=CC=C(C=C1)SC2=C3C=C(SC3=CN=C2)C(=O)N
In short: as §1

[4] = compound: CC1=NC(=CC=C1)C2=C(N=C(N2)C(C)(C)C)C3=CC4=NC=CN=C4C=C3
In short: as §1

Nexturastat A = compound: CCCCN(Cc1ccc(C(=O)NO)cc1)C(=O)Nc1ccccc1 [Nexturastat A]
In short: as §1

vemurafenib = compound: CCCS(=O)(=O)Nc1ccc(F)c(C(=O)c2c[nH]c3ncc(-c4ccc(Cl)cc4)cc23)c1F [vemurafenib]
In short: as §1

[5] = compound: CCCS(=O)(=O)Nc1ccc(F)c(C(=O)c2c[nH]c3ncc(Cl)cc23)c1F
In short: as §1

[6] = compound: CCCc1cc(C)[nH]c(=O)c1CNC(=O)c1cc(-c2ccnc(N3CCN(C)CC3)c2)cc2c1cnn2C(C)C
In short: as §1

givinostat = compound: CCN(CC)Cc1ccc2cc(COC(=O)Nc3ccc(C(=O)NO)cc3)ccc2c1 [givinostat]
In short: as §1

barasertib = compound: CCN(CCCOc1ccc2c(Nc3cc(CC(=O)Nc4cccc(F)c4)[nH]n3)ncnc2c1)CCOP(=O)(O)O [barasertib]
In short: as §1

[7] = compound: CC[C@@H]1C(=O)N(C)c2cnc(Nc3ccc(C(=O)NC4CCN(C)CC4)cc3OC)nc2N1C1CCCC1
In short: as §1

volasertib = compound: CC[C@@H]1C(=O)N(C)c2cnc(Nc3ccc(C(=O)N[C@H]4CC[C@H](N5CCN(CC6CC6)CC5)CC4)cc3OC)nc2N1C(C)C [volasertib]
In short: as §1

[8] = compound: CC[C@H](C)N1C=C(C2=C(C=C(C=C21)C3=CN=C(C=C3)N4CCNCC4)C(=O)NCC5=C(C=C(NC5=O)C)C)C
In short: as §1

epoxomicin = compound: CC[C@H](C)[C@@H](C(=O)N[C@@H]([C@@H](C)O)C(=O)N[C@@H](CC(C)C)C(=O)[C@]1(CO1)C)NC(=O)[C@H]([C@@H](C)CC)N(C)C(=O)C [epoxomicin]
In short: as §1

[9] = compound: CCn1c(C(=O)N(C2CC2)C2CC2)cc2c3c(ncn3C)c(Nc3cc(C)n(C)n3)nc21
In short: as §1

[10] = compound: CCn1cc(-c2ccnc3[nH]c(-c4cccc(CN(C)C)c4)cc23)c(-c2ccc(NC(=O)N(C)C)cc2)n1
In short: as §1

[11] = compound: CN(C)CC(=O)Nc1ccc2[nH]c(=O)c3ccccc3c2c1
In short: as §1

rosiglitazone = compound: CN(CCOC1=CC=C(C=C1)C[C@H]2C(=O)NC(=O)S2)C3=CC=CC=N3 (racemic) [rosiglitazone]
In short: as §1

[12] = compound: CN1C2=C(C3=C1C(=O)N(N=C3)CC4=CC(=CC=C4)N)SC(=C2)S(=O)C
In short: as §1

[13] = compound: CN1CCC(CNc2ccc3ncc(-c4cccc(OC(F)(F)F)c4)n3n2)CC1
In short: as §1

Measured: log2 fold change

PEX16 isoform 2 (UniProt Q9Y5Y5)
inactive: [1] 0.017 | [2] 0.038 | [3] 0.083 | [4] 0.146 | Nexturastat A -0.033 | vemurafenib 0.071 | [5] 0.089 | [6] -0.07 | givinostat 0.006 | barasertib -0.007 | [7] -0.065 | volasertib -0.138 | [8] -0.013 | epoxomicin -0.024 | [9] -0.041 | [10] 0.033 | [11] 0.013 | rosiglitazone 0.062 | [12] -0.127 | [13] -0.124

PC (UniProt P11498)
Sequence of UniProt P11498 (P11498 whole entry, looked up): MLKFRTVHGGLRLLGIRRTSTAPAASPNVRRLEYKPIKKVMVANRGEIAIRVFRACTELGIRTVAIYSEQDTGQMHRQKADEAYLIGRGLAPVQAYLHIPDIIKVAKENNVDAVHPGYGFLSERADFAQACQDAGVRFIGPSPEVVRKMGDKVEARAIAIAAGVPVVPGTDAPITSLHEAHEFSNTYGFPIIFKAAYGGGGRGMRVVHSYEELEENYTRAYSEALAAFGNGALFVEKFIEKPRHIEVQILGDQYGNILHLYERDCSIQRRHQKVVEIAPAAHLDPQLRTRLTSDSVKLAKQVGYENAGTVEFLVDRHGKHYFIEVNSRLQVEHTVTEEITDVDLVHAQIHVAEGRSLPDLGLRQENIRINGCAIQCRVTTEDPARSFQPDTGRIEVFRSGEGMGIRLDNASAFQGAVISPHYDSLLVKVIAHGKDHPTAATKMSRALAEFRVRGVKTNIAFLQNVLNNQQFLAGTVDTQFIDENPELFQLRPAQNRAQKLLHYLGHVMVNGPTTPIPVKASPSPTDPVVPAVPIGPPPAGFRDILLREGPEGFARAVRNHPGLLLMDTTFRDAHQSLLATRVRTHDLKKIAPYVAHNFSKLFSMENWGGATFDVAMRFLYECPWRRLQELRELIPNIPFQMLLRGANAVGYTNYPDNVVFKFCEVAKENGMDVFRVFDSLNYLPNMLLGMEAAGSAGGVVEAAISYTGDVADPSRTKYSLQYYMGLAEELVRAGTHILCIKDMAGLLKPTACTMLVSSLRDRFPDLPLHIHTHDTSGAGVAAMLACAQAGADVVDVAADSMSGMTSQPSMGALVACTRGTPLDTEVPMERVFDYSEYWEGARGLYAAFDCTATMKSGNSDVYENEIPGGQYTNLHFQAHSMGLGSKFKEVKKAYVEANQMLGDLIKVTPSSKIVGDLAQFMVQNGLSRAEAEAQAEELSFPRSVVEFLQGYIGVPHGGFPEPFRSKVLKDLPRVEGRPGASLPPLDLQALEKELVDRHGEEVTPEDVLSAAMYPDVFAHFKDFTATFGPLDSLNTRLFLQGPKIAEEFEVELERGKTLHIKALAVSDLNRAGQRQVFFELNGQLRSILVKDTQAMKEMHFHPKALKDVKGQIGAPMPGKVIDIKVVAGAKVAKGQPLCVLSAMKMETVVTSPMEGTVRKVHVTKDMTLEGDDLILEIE
inactive: [1] 0.07 | [2] -0.103 | [3] 0.038 | [4] 0.012 | Nexturastat A -0.07 | vemurafenib 0 | [5] 0.032 | [6] 0.039 | givinostat 0.022 | barasertib 0.009 | [7] -0.041 | volasertib -0.069 | [8] 0.067 | epoxomicin 0.041 | [9] -0.082 | [10] -0.217 | [11] 0.027 | rosiglitazone 0.084 | [12] -0.128 | [13] 0.03

PDS5B (UniProt Q9NTI5)
Sequence of UniProt Q9NTI5 (Q9NTI5 whole entry, looked up): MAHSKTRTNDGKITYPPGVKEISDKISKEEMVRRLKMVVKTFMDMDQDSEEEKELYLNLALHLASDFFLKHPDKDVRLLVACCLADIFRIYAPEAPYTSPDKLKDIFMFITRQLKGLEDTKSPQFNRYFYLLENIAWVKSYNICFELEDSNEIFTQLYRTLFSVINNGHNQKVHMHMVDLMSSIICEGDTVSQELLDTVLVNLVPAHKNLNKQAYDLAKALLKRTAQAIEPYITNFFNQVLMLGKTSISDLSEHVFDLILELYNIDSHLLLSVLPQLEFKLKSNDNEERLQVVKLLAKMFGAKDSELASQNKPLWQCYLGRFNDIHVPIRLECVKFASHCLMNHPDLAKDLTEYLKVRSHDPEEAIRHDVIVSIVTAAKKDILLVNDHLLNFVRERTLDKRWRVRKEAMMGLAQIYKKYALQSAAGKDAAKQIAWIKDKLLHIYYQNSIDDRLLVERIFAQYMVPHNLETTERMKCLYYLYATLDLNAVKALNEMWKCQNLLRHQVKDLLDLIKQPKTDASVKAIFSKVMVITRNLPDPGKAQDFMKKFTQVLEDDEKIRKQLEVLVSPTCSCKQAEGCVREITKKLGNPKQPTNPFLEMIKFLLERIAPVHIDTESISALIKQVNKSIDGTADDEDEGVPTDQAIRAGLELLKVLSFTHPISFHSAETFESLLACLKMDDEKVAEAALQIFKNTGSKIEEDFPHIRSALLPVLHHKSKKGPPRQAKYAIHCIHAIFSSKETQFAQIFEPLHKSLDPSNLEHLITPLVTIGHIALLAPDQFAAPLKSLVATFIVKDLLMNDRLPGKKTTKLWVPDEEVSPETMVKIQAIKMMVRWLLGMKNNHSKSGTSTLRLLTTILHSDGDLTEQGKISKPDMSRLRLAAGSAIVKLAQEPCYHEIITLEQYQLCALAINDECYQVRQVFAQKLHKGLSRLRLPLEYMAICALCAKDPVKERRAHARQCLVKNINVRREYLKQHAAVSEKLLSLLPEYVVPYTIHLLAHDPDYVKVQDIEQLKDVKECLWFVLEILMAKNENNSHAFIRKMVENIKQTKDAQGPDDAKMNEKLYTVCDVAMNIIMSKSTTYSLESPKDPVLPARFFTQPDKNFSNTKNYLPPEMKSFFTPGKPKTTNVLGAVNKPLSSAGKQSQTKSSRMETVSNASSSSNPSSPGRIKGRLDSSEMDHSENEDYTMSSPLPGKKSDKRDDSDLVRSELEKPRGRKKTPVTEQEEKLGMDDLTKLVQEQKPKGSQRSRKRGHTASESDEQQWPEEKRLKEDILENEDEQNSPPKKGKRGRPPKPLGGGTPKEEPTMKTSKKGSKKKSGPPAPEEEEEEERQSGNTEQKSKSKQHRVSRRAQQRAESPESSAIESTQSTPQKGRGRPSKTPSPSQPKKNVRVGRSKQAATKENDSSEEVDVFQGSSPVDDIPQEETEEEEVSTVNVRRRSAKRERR
inactive: [1] -0.088 | [2] 0.086 | [3] 0.176 | [4] 0.109 | Nexturastat A -0.011 | vemurafenib -0.032 | [5] 0.32 | [6] -0.058 | givinostat 0.135 | barasertib 0.047 | [7] -0.004 | volasertib 0.024 | [8] 0.12 | epoxomicin 0.105 | [9] -0.113 | [10] 0.103 | [11] 0.079 | rosiglitazone 0.035 | [12] 0.131 | [13] -0.41

PEX7 (UniProt O00628)
inactive: [1] 0.061 | [2] -0.011 | [3] 0.025 | [4] -0.066 | Nexturastat A -0.041 | vemurafenib -0.049 | [5] 0.007 | [6] -0.035 | givinostat -0.107 | barasertib -0.089 | [7] 0.038 | volasertib 0.005 | [8] -0.027 | epoxomicin 0.075 | [9] -0.044 | [10] -0.01 | [11] 0.091 | rosiglitazone -0.045 | [12] -0.067 | [13] 0.023

PTGES3 (UniProt Q15185)
Sequence of UniProt Q15185 (Q15185 whole entry, looked up): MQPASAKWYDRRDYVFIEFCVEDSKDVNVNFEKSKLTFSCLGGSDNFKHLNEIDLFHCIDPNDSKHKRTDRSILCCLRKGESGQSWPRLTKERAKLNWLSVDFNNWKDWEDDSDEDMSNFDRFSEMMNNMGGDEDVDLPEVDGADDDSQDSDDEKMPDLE
active: volasertib -0.504
inactive: [1] 0.039 | [2] -0.073 | [3] 0.044 | [4] 0.078 | Nexturastat A -0.046 | vemurafenib 0.032 | [5] 0.111 | [6] 0.034 | givinostat 0.026 | barasertib 0.064 | [7] -0.21 | [8] 0.096 | epoxomicin 0.041 | [9] 0 | [10] -0.11 | [11] 0.049 | rosiglitazone 0.048 | [12] -0.045 | [13] -0.134

PKM (UniProt P14618)
Sequence of UniProt P14618 (P14618 whole entry, looked up): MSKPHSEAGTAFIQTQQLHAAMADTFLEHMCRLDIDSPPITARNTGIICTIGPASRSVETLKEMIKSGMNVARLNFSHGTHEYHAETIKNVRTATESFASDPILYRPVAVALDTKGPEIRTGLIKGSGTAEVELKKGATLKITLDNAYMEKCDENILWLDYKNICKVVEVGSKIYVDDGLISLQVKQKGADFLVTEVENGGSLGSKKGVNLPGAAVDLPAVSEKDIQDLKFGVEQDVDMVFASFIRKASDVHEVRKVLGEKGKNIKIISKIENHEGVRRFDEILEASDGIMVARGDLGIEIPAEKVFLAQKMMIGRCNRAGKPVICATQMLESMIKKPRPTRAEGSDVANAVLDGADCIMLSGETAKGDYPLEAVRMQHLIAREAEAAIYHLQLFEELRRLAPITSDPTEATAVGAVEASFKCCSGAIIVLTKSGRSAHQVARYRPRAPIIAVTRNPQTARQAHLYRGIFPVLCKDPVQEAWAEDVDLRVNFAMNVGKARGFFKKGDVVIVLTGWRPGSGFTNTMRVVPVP
inactive: [1] -0.013 | [2] -0.005 | [3] 0.001 | [4] 0.014 | Nexturastat A -0.054 | vemurafenib -0.012 | [5] -0.01 | [6] -0.023 | givinostat 0 | barasertib -0.011 | [7] 0.018 | volasertib 0.037 | [8] -0.035 | epoxomicin 0.001 | [9] -0.002 | [10] -0.007 | [11] -0.015 | rosiglitazone 0.015 | [12] 0.002 | [13] -0.017

PCBP2 isoform 3 (UniProt Q15366)
inactive: [1] 0.054 | [2] -0.024 | [3] 0.065 | [4] 0.149 | Nexturastat A -0.006 | vemurafenib 0.056 | [5] 0.129 | [6] -0.004 | givinostat 0.031 | barasertib 0.013 | [7] -0.069 | [8] 0.071 | epoxomicin 0.013 | [9] -0.036 | [10] -0.003 | [11] 0.043 | rosiglitazone 0.062 | [12] -0.001 | [13] -0.081
active: volasertib -0.263

PSMD6 (UniProt Q15008)
inactive: [1] -0.007 | [2] -0.004 | [3] -0.045 | [4] -0.045 | Nexturastat A 0.108 | vemurafenib -0.055 | [5] -0.014 | [6] 0.01 | givinostat -0.034 | barasertib -0.012 | [7] 0.09 | volasertib 0.18 | [8] 0.01 | epoxomicin -0.247 | [9] -0.009 | [10] 0.063 | [11] -0.023 | rosiglitazone -0.029 | [12] 0.029 | [13] 0.061

PEA15 isoform 2 (UniProt Q15121)
Sequence of UniProt Q15121 (Q15121 whole entry, looked up): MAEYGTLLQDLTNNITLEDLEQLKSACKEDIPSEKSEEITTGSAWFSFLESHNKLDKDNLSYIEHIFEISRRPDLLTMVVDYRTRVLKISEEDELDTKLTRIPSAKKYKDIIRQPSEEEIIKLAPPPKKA
inactive: [1] 0.004 | [2] -0.039 | [3] 0.042 | [4] -0.008 | Nexturastat A -0.071 | vemurafenib 0.002 | [5] 0.122 | [6] -0.003 | givinostat 0.003 | barasertib 0.082 | [7] -0.078 | volasertib -0.162 | [8] -0.018 | epoxomicin 0 | [9] 0.083 | [10] 0.022 | [11] 0.004 | rosiglitazone 0.025 | [12] -0.002 | [13] 0.039

PRKAR2A (UniProt P13861)
Sequence of UniProt P13861 (P13861 whole entry, looked up): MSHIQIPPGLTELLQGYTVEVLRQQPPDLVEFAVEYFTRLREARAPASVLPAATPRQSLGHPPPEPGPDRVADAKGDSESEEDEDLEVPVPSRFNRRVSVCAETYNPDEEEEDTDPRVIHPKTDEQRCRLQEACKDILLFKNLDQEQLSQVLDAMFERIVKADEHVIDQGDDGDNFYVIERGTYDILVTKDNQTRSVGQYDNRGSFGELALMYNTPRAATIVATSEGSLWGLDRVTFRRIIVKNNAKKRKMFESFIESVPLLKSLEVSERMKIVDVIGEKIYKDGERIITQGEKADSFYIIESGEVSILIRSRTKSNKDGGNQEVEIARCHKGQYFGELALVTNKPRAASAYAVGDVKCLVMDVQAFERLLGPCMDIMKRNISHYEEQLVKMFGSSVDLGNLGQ
inactive: [1] 0.141 | [2] 0.001 | [3] 0.011 | [4] -0.033 | Nexturastat A 0.008 | vemurafenib -0.021 | [5] -0.021 | [6] 0.019 | givinostat 0.024 | barasertib -0.001 | [7] 0.03 | volasertib -0.024 | [8] 0.046 | epoxomicin -0.031 | [9] -0.007 | [10] -0.033 | [11] 0.047 | rosiglitazone 0.011 | [12] 0.077 | [13] 0.023

POTEI (UniProt P0CG38)
inactive: [1] 0.056 | [2] -0.035 | [3] -0.012 | [4] 0.052 | Nexturastat A -0.071 | vemurafenib 0.08 | [5] 0.014 | [6] -0.072 | givinostat -0.018 | barasertib 0 | [7] -0.009 | volasertib -0.009 | [8] -0.043 | epoxomicin -0.039 | [9] -0.026 | [10] 0.009 | [11] -0.006 | rosiglitazone -0.028 | [12] -0.06 | [13] 0.035

POP1 (UniProt Q99575)
Sequence of UniProt Q99575 (Q99575 whole entry, looked up): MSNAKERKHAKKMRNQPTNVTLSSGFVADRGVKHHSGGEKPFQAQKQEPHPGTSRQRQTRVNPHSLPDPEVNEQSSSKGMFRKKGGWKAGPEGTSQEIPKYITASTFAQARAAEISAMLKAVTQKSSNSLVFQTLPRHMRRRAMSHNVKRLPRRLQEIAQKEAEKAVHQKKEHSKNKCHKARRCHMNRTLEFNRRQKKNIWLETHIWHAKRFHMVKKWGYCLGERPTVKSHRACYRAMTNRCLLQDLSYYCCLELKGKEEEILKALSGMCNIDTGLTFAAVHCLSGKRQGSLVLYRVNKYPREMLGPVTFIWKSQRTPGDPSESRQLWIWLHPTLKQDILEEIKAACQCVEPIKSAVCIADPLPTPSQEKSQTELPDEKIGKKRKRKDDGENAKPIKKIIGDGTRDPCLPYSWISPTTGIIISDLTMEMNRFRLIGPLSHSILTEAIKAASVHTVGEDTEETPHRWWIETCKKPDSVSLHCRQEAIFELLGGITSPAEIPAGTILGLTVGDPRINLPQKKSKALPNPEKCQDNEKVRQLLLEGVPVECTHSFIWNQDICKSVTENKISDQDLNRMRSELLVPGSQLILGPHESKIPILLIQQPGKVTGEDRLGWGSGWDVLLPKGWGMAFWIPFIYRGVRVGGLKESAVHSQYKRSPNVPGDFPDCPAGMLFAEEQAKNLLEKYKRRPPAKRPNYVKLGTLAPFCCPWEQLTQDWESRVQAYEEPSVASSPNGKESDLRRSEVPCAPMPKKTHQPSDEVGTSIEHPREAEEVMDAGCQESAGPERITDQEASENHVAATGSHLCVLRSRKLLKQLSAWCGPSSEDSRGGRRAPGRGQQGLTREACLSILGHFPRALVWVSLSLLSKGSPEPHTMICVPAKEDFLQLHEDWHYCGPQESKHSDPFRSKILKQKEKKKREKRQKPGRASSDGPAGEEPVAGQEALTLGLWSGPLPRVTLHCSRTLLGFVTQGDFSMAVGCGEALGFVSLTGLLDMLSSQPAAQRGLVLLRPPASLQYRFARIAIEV
inactive: [1] 0.03 | [2] -0.001 | [3] 0.004 | [4] -0.02 | Nexturastat A -0.011 | vemurafenib -0.004 | [5] 0.021 | [6] 0.018 | givinostat -0.009 | barasertib -0.042 | [7] 0.069 | volasertib 0.092 | [8] 0.02 | epoxomicin -0.001 | [9] 0.006 | [10] 0.028 | [11] -0.019 | rosiglitazone -0.025 | [12] -0.009 | [13] 0.075

PMPCB (UniProt O75439)
inactive: [1] 0.012 | [2] -0.063 | [3] -0.009 | [4] 0.03 | Nexturastat A -0.07 | vemurafenib 0.06 | [5] -0.019 | [6] -0.015 | givinostat -0.042 | barasertib 0.01 | [7] 0.008 | volasertib 0.138 | [8] 0.038 | epoxomicin 0.022 | [9] -0.017 | [10] -0.125 | [11] 0.032 | rosiglitazone 0.002 | [12] -0.084 | [13] 0.098

PJA2 (UniProt O43164)
inactive: [1] -0.059 | [2] 0.019 | [3] -0.008 | [4] -0.019 | Nexturastat A 0.188 | vemurafenib -0.024 | [5] -0.062 | [6] -0.024 | givinostat 0.017 | barasertib -0.004 | [7] -0.007 | volasertib 0.001 | [8] 0.014 | epoxomicin 0.202 | [9] 0.055 | [10] 0.066 | [11] -0.051 | rosiglitazone 0.004 | [12] -0.001 | [13] -0.156

PRMT7 (UniProt Q9NVM4)
inactive: [1] 0.056 | [2] -0.197 | [3] 0.065 | [4] -0.055 | Nexturastat A -0.003 | vemurafenib -0.03 | [5] 0.145 | [6] -0.014 | givinostat 0.042 | barasertib 0.023 | [7] -0.074 | [8] 0.04 | epoxomicin -0.036 | [9] -0.042 | [10] -0.077 | [11] 0.032 | rosiglitazone 0.082 | [12] 0.022 | [13] -0.176
active: volasertib -0.461

PIK3CB (UniProt P42338)
inactive: [1] -0.034 | [2] -0.009 | [3] 0.024 | [4] 0.054 | Nexturastat A 0.013 | vemurafenib 0.022 | [5] -0.001 | [6] -0.041 | givinostat 0.052 | barasertib 0.077 | [7] 0.017 | [8] 0.082 | epoxomicin 0.033 | [9] -0.01 | [10] -0.071 | [11] 0.008 | rosiglitazone 0.078 | [12] 0.003 | [13] 0.175
active: volasertib -0.224
